From PubChem BioAssay AID720697 (Broad Institute, 2013)
Potency and affinity values are given separately. Records with an inconclusive call do not appear. Active and inactive are the calls of the source.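 The calls were made as follows: active = signal loss with fitted half-maximal concentration at or below twice the top valid tested dose in every test run; inconclusive = runs disagree, flat 30 to 70% signal loss, or poor fit; inactive = all runs flat, opposite direction, or potency beyond limit.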

Assay: general mammalian cell viability loss – inhibitor set, cherry-pick, set 2, cytotoxicity control for miR-122 modulator project, dose response (AID 720697);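 also: 0% = median of neutral control wells and -100% = MG132 positive control wells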
Conditions: HEK293T viability, CellTiter-Glo luminescence, 48 h; series mostly up to 26 µM; activity change, negative = cytotoxicity: at the top concentration

| SMILES | activity change, negative = cytotoxicity |
| --- | --- |
| O=C(COC(=O)c1ccccc1)Nc1cc(Cl)ccc1Oc1ccccc1 | 99% (inactive) |
| CN1C(=O)c2cc(NC(=O)c3ccc(F)cc3)ccc2OC[C@@H]2O[C@@H](CC(=O)O)CC[C@@H]21 | 121% (inactive) |
| O=C(CC(F)(F)F)N1C[C@H]2[C@@H](c3ccccc31)[C@H](CO)N2C(=O)Cc1cccnc1 | 112% (inactive) |
| CCN(C[C@@H]1[C@@H](c2ccccc2)[C@@H](CO)N1C(=O)COC)S(C)(=O)=O | -30.5% [at 23.5 µM] (inactive) |
| CCNC(=O)C[C@@H]1CC[C@H]2[C@H](COc3ccc(NC(=O)c4ccccc4)cc3C(=O)N2C)O1 | 92.7% (inactive) |
| C[C@@H]1CN([C@@H](C)CO)S(=O)(=O)c2ccc(-c3ccccc3)cc2O[C@@H]1CN(C)C(=O)c1ccc2c(c1)OCO2 | -14.7% (inactive) |
| CCCNC(=O)N1[C@H](CO)[C@@H](c2ccccc2)[C@H]1CNC(=O)c1ccccc1 | 70.2% (inactive) |
| CNC(=O)C[C@@H]1CC[C@@H]2[C@@H](COc3ccc(NC(=O)Nc4ccccc4OC)cc3C(=O)N2C)O1 | 43.5% (inactive) |
| CN(C)CCCN(C(=O)CCc1ccccc1)c1nc2ccc(Br)cc2s1 | 22.8% (inactive) |
| C/C=C/c1ccc([C@@H]2[C@H](CO)N[C@H]2CN(CC(C)C)C(=O)c2ccccn2)cc1 | 29.5% (inactive) |
| CC(=O)Oc1ccc2c(c1)C(=O)c1ccccc1CO2 | -73.2% (inactive) |
| CN1C(=O)c2cc(NC(=O)c3cccc(F)c3)ccc2OC[C@@H]2O[C@H](CC(=O)NC3CCC3)CC[C@@H]21 | -10.6% (inactive) |
| CN1C(=O)c2cc(NC(=O)c3cccc(F)c3)ccc2OC[C@H]2O[C@H](CC(=O)O)CC[C@H]21 | 112% (inactive) |
| CN1C(=O)c2cc(NC(=O)Nc3ccccc3F)ccc2OC[C@@H]2O[C@H](CC(=O)O)CC[C@@H]21 | 20.6% [at 23.5 µM] (inactive) |
| CC(C)C#Cc1ccc2c(c1)O[C@H](CN(C)C(=O)c1ccncc1)[C@H](C)CN([C@H](C)CO)S2(=O)=O | 10.8% (inactive) |
| CC(=O)Nc1ccc2c(c1)C(=O)N(C)[C@@H]1CC[C@@H](CC(=O)NCc3ccc(Cl)cc3)O[C@H]1CO2 | 102% [at 23.5 µM] (inactive) |
| CC(=O)c1ccc(Nc2nc3ccc(C)cc3n3cnnc23)cc1 | 52.6% (inactive) |

| SMILES | activity change, negative = cytotoxicity |
| --- | --- |
| C[C@@H]1CN([C@@H](C)CO)C(=O)c2cccc(NC(=O)c3ccc(-c4nccs4)cc3)c2O[C@H]1CN(C)Cc1ccc2c(c1)OCO2 | -20.4% [at 23.5 µM] (inactive) |
| CCN(C[C@H]1N[C@H](CO)[C@H]1c1ccc(C2=CCCC2)cc1)C(=O)c1cccnc1 | 8.01% (inactive) |
| O=C(c1cccc(F)c1)N1C[C@@H]2[C@H](c3ccccc31)[C@H](CO)N2C(=O)Cc1ccccc1 | -34.4% (inactive) |
| CN1C(=O)c2cc(NC(=O)Cc3ccccc3)ccc2OC[C@@H]2O[C@@H](CC(=O)NCc3ccc(Cl)cc3)CC[C@H]21 | 24.9% (inactive) |
| O=C(N/N=C/c1ccco1)c1cccc(N2CCCC2=O)c1 | 34.1% (inactive) |
| CNC(=O)C[C@@H]1CC[C@@H]2[C@@H](COc3ccc(NC(=O)c4ccccc4F)cc3C(=O)N2C)O1 | 102% [at 23.5 µM] (inactive) |
| COCCNC(=O)C[C@H]1CC[C@@H]2[C@@H](COc3ccc(NS(=O)(=O)c4ccc(Cl)cc4)cc3C(=O)N2C)O1 | -6.55% (inactive) |
| CCCNC(=O)C[C@@H]1CC[C@@H]2[C@H](COc3ccc(NC(=O)c4cc(F)cc(F)c4)cc3C(=O)N2C)O1 | 61.1% (inactive) |
| COc1ccc(NS(=O)(=O)c2ccc(NC(=O)C(C)(C(F)(F)F)C(F)(F)F)cc2)nn1 | 69.7% (inactive) |
| C/C=C/c1ccc([C@H]2[C@H](CO)N[C@H]2CN(C)S(=O)(=O)c2ccccc2)cc1 | 161% (inactive) |
| CC(C)c1ccc(NC(=O)C[C@H]2CC[C@H]3[C@@H](COc4ccc(NC(=O)Nc5ccc(F)c(F)c5)cc4C(=O)N3C)O2)cc1 | -6.32% (inactive) |
| O=C(Nc1ncc(Cc2cccc(C(F)(F)F)c2)s1)c1ccc(-c2cccc([N+](=O)[O-])c2)o1 | -25.5% [at 6 µM] (inactive) |
| N=c1c2c(-c3ccccc3)c(-c3ccccc3)n(Cc3ccccc3)c2ncn1CCO | -63% (inactive) |
| C[C@H](CO)N1C[C@H](C)[C@@H](CN(C)CC2CCCCC2)OCCCC[C@H](C)Oc2ccc(NC(=O)Nc3cccc4ccccc34)cc2C1=O | -41.4% (inactive) |
| C[C@@H]1CN([C@@H](C)CO)S(=O)(=O)c2ccc(C#CC3(O)CCCC3)cc2O[C@@H]1CN(C)C(=O)c1cccnc1 | 68.5% (inactive) |
| COc1cccc(CNC(=O)C[C@@H]2CC[C@H]3[C@H](COc4ccc(NC(C)=O)cc4C(=O)N3C)O2)c1 | 13.5% (inactive) |
| C[C@H](NC(=O)C[C@H]1CC[C@@H]2[C@@H](COc3ccc(NS(=O)(=O)c4ccc(Cl)cc4)cc3C(=O)N2C)O1)c1ccccc1 | 77.1% (inactive) |
